HT1080 IDH1KD tx – toxicity to HT-1080 IDH1 knockdown cells (counter line); actives 2% (n = 360,000); Potency, µM (highest dose often 46.1 µM), without a hit: at the top dose activity, negative = toxicity, hits mostly cytotoxic; HT-1080 IDH1 knockdown viability, ATP luminescence, 48 h; AID 686971;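 also: potency is read from the fitted curve at half-maximal effect; 0% = DMSO wells and -100% = cell-free medium wells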
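In this qHTS, HT-1080 cells depleted of IDH1 are exposed for 48 h at 37 °C to compound titrations. Toxicity is scored from CellTiter-Glo luminescence, with DMSO as full viability and medium alone as none.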
TDP1 cell noCPT – qHTS for Inhibitors of human tyrosyl-DNA phosphodiesterase 1 (TDP1): qHTS in cells in absence of CPT | DT40 Tdp1-/- hTDP1 cells, no CPT, ATP luminescence, 48 h | Potency, µM (series often up to 46.2 µM), without a hit: top-dose activity change, negative = growth inhibition, usual class: inhibitors | AID 686978, 2013 | actives 15% (n = 420,000); also: potency is read from the fitted curve at half-maximal effect; nearly all actives have a fitted effect of over 55% in size
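No-CPT arm: Tdp1-/-;hTDP1 DT40 cells (400/well) plus compounds, incubated ≥48 hr at 37 °C. Readout CellTiter-Glo luminescence.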
HT1080NT lethal – kills 2HG-producing HT-1080-NT fibrosarcoma cells. Potency, µM (highest dose often 46.1 µM), inactives show at the top dose activity, negative = less viability, hits mostly cytotoxic. HT-1080-NT fibrosarcoma viability, CellTiter-Glo ATP luminescence, 48 h. actives 1.6% (n = 360,000);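 also: NT is the 2HG producing partner of a matched IDH1 knockdown line; potency is read from the fitted curve at half-maximal effect; 0% = DMSO-treated cells and -100% = media-only wells without cells; nearly all actives have a fitted effect of over 55% in size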
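Viability by CellTiter-Glo luminescence after 48 h compound exposure at 37C of HT-1080-NT cells (750/well, RPMI, 5% FBS). % activity scaled between DMSO wells and medium-only wells, then curve-fitted and categorized by curve class.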
IL-1B inflam inh – blocks inflammasome-driven IL-1 beta release. activity change, % at 57.5 µM. actives 4.7% (n = 360,000). THP-1 LPS/ATP IL-1B secretion, AlphaLISA, 16 h; active compounds read low; in the data active = activity change below about -50%; inconclusive = mostly about -30% to -49%
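Secreted IL-1B measured by AlphaLISA bead assay after 16 h compound exposure of THP-1 cells; compounds (final up to 57.5 uM) added 1 h before LPS (250 ng/mL) and ATP (1.25 mM) stimulation; lower signal means less secretion.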
TDP1 cell CPT – DT40-hTDP1 cell growth loss with CPT; Potency, µM (highest dose often 46.2 µM), for inactives: at the top dose activity change, negative = growth inhibition, most hits filed as inhibitors; AID 686979; actives 12% (n = 420,000); chicken DT40 Tdp1-/-;hTDP1 cells + 20 nM CPT, ATP luminescence, 48 h; also: potency is read from the fitted curve at half-maximal effect; nearly all actives have a fitted effect of over 55% in size
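Chicken DT40 Tdp1-/- cells complemented with human TDP1, 400 cells/well, exposed to compounds plus 20 nM camptothecin for at least 48 h at 37 C; viability read as ATP content by CellTiter-Glo luminescence.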
* hit, by the source's call; ? = inconclusive; . = no result given; [ ] = another dose, or the depositor's remark. Rows were chosen to be rich in hits. Some 19% of all compounds tested hit in one or more screens of this group. Unless noted, calls follow the shape of the dose curve; as a rule, active = well fitted curve in the direction sought with a large enough effect; inconclusive = small, poorly fitted or top-dose-only effect, or another doubt; inactive = no such curve, though single readings can be large; an effect the other way counts as inactive or inconclusive. Unless noted, % is scaled to controls: 0 for no effect and ±100 for the full control effect.

SMILES	HT1080 IDH1KD tx	TDP1 cell noCPT	HT1080NT lethal	IL-1B inflam inh	TDP1 cell CPT
COc1cccc(NC(=O)C2CCN(c3nn4cc(-c5ccc(F)cc5)nc4s3)CC2)c1	.	?	.	.	13µM*
CC(C)NS(=O)(=O)c1ccc(OCC(=O)Nc2ccc(F)cc2)cc1	0%	?	0%	8	?
O=C(NCc1ccco1)c1nc2c(nnn2Cc2ccccc2Cl)c(=O)[nH]1	?	?	18µM*	3	?
Nc1nc(=S)c2ncn(C3CCCCC3)c2[nH]1	-11%	-8%	?	-4	-11%
COc1ccc2nc(NC(=O)c3ccc(S(=O)(=O)N4CCC(C)CC4)cc3)sc2c1	.	?	.	.	3%
CC(C)CCN1CCC(CN2C(=O)C(=O)NC[C@@H]2Cc2ccccc2)CC1	8%	-7%	5%	19	2%
Cc1ccccc1S(=O)(=O)Cc1ccc(C(=O)NCCN(Cc2ccccc2)C(C)C)o1	11%	16µM*	11%	-5	?
CCn1c(N2CCN(C(=S)NC)CC2)nc2ccccc21	-21%[9.24 µM]	1%	5%	-7	-24%
CCOC(=O)c1c(CSc2ccsc2)n(C)c2cc(Br)c(O)c(CN(C)C)c12	-18%	23µM*	-7%	-53*	18µM*
CCN(CC(=O)Nc1c(F)cccc1F)C(=O)C1COc2ccccc2O1 (stereo unspecified)	-4%	?	-1%	8	-18%
Cc1cccc(C(=O)Nc2cccc(C(=O)NC3CCCC3)c2)c1	-2%	?	4%	?	?
O=C(Cn1c(=O)n(Cc2ccco2)c(=O)c2ccc(C(=O)NC3CCCC3)cc21)Nc1ccc(F)cc1	.	-17%	.	.	-27%
Cc1ccc(-n2nc3c(=O)n(CCCC(=O)NCCN4CCN(C)CC4)nc(C)c3c2C)cc1	3%	26%	-4%	?	3%
O=C(CCN1C(=O)/C(=C/c2ccc(F)cc2)SC1=S)NCCc1ccc(O)cc1	5%	?	-6%	3	-13%
N#Cc1ccccc1NC(=O)C(=O)NCC(c1ccc2c(c1)OCO2)N1CCN(c2ccccc2)CC1 (stereo unspecified)	.	8.2µM*	.	.	?
CCCCN(C=O)c1c(CC)nc2ccc(C(=O)NCCc3c[nH]c4ccccc34)cn12	-21%	?	-14%	-28	?
Cc1ccc(C)c(CN2CCC3(CCC(CNC(=O)c4ccnn4C)O3)CC2)c1 (stereo unspecified)	.	-28%	.	.	-6%
COc1ccccc1N1CCN(C(=O)N2CCOCC2)CC1	-8%	-20%	1%	0	-13%
O=C(NC(=S)Nc1ccc(CN2CCOCC2)cc1)c1ccc(-c2cccc(Cl)c2)o1	?	7.3µM*	?	?	16µM*
Cc1ccc[n+](CC(=O)Nc2ccc([N+](=O)[O-])cc2)c1	16µM*	21µM*	-14%	-80*	10µM*
CC(C)c1c(O)nc(SCC(=O)N2CCCCC2)[nH]c1=O	5%	-1%	14%	6	-2%
COc1ccc(C2=NN(CCC(=O)NCc3cccs3)C(=O)CC2)cc1	6%	-4%	16%	16	-12%
Cc1ccc(-c2nc(CN(C)C3CCOC3)c(C)o2)s1 (stereo unspecified)	11%	8%	0%	27	2%
CS(=O)(=O)c1nc(S(=O)(=O)c2ccc(Cl)cc2)c(NCCN2CCOCC2)s1	8%	20%	?	-52*	-11%
OCCC1CN(Cc2cccn2-c2nccs2)CCN1Cc1ccc(F)c(F)c1 (stereo unspecified)	-1%	18µM*	-2%	-6	13µM*
CCc1ccc(NC(=O)C(=O)NCCc2sc3nc(-c4ccc(OC)cc4)nn3c2C)cc1	.	-3%	.	.	-4%
Cc1cc(C(F)F)n2nc(C(=O)Nc3cccc(Cl)c3C)nc2n1	.	-2%	.	.	-3%
CCCCCCNCc1ccc(Br)cc1	?	?	?	-56*	?
Cc1cc(C)n(-c2ccc(C(=O)Nc3cccc(S(=O)(=O)N4CCCC4)c3)cc2)n1	-12%	9.2µM*	-4%	1	18µM*
